The supplement of paper PMC6555819

What follows are sequences tested on PPARg:RXRa 270nM:90nM, anti-RXR (NR concentration 270 nM, RXRa partner concentration 90 nM) (assay: PBM binding z-score (relative to random genomic background probes); higher = stronger binding; sequences stand for … in GC…GCGATTGACAGCGTAGAATGAAGG).
Outline: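 For binding z-scores, the reference was random background probes on custom Agilent 4×180K protein-binding microarrays. These arrays were incubated 1 h with ligand-free nuclear receptor dimers in PBS pH 7.4, 2% milk, 0.02% Triton X-100, 1 mM DTT, 0.2 mg/mL BSA and 0.4 mg/ml salmon testes DNA. Fluorescence was scanned after antibody detection of each partner (one per run) and regression-normalized.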

Row | Sequence | PBM binding z-score
1 | CCACGGAGGACAGAAGGTCAGAGCTGTCCGCTTT | 0.736
2 | ATCTCGAGGTAAAGTTCAGTGAAAGATCGATAGA | 3.53
3 | CCAGACAGGTGTAAGGTAACTCAGTCTGGTACGC | 0.842
4 | CGAACTAGGTCATCCAGGACAGTGTATACATTGA | 6.1
5 | CGAACTAGGTCATCCAGGGCAGTGAATACATTGA | 6.54
6 | GCTTTCGGGTCAAAGGTTATAGCATGAATAGAAT | 9.26
7 | GCGACTGGGGTAAAGCAGGTTACCATAAGGTTGG | 1.19
8 | AGAATGAGGTTATGAAGATCAGGGAATTGCGGTC | 2.1
9 | GGAACGAGGGAAAAGTTGATAGCATCTGTCGACG | 3.68
10 | ATATGTAGGTTAGCTGGGTTCATTCAGACTAGGC | 3.74
11 | AGAATGAGGTTATAAGTAGATCAGGGAAGAAAGT | 2.94
12 | TCTAGCAGGCCAAAGGGTCACTCAAGAGGTACGG | 4.84
13 | GCGACTGGGGCAAAGCAAGTTACCATAAGGTTGG | 1.1
14 | GTACCAAGGTGAATAGGACGTTGATGAGTAGGCG | 0.126
15 | TCAAGTAGGTTACCAATGGGGCATTCAGCTTTCT | 2.92
16 | TCATATAGGTACTACAGGTGAAAGTCGGCATCTA | 2.18
17 | TCATATAAGTAAACAGGTGAAAGTCCGTAAGTTA | 2.57
18 | TCATGTAGGTAAATGCTAGGTGAAAGTCCGATCT | 2.1
19 | CCTTACGGGTCACGAGGTTATAGGACGACGAGCG | 6.72
20 | ATATCAAGGTGATCGTGAGGTCGTTGATACTAAC | 0.763

Row | Sequence | PBM binding z-score
21 | TAGCCTAGGTCATGCGGGCCACTATAGTGTCGGC | 2.65
22 | GTACCAAGGTGAAGAGGTCGTTGATGAGTAGGCG | 2.49
23 | CCTAGTTGGTCAAAGTCACACACGCTATAGGTAC | 1.68
24 | TCTTGTAGATCAAGCACGTTAAGAAAGCCTGAGT | 1.12
25 | TTACCAAGGTGAGAGGTCGTTGATGCACGCCTTG | 6.4
26 | TCTTGTAGATCAAAGGCTAAGAAAGCCGAAGCCT | 4.87
27 | TAGCCTAGGTCAGAACGGGCCAGTATACGCTATA | 0.742
28 | ATCGAAAGGTCGAAGGCGAGTATACCCACCCGAA | 2.5
29 | CCTAGCAAGCCAATCTGGGTCACTCAAGGCTTGA | 1.79
30 | CCGAGTTGGTCAGGAGGTCACACACCGGATATGA | 3.24
31 | AGAGACAGGTGAGTGAAGGTAACTCAGCTGGACG | 0.226
32 | GCTCGGCGGACAAGGTCAGAGCTTTGTCCGTAGA | 0.435
33 | ACTAGCAGGCCAAGTTTGGGCCACTCAAACAAAG | -0.685
34 | ACTAGCAGGCCAAGTTTGGGTCACTCAGACAAAG | 0.225
35 | CCTTACGGGTCACTCCAGGGTATAGCATCGGAGT | 3.68
36 | GGAACGAGGGCAATTTGATAGCAGAGTTTGATGG | 0.751
37 | CGTCCAAGGTCATAGGAGGTCAGTTAAGACAGAT | 5.96
38 | CGTCCAAGGTGAGCAGGTCAGTGAAAGCGACGTG | 1.08
39 | GCTAGTTGGTCAGTAAAAGGTCACACATCGGTCG | 4.56
